# Source: PubChem BioAssay (NCI)
# Compounds without any hit were thinned out: in the full panel of roughly 83,000, 20% have a hit.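 Activity criterion: percent growth below 10, measured after cells in 96-well plates were exposed to a single compound concentration for 48 hours.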 Unmarked numbers belong to inactive results. The source made the active and inactive calls.
# Legend:
# Assay in all cases: NCI-60 one-dose screen, 48 h (100 = growth as untreated, 0 = no growth, -100 = all killed)
# Details in all cases: 10 µM unless noted
# BT-549 breast = system: BT-549 breast
# MDA-MB-435 melanoma = system: MDA-MB-435 melanoma
# SW-620 colon = system: SW-620 colon
# MCF7 breast = system: MCF7 breast
# HCT-116 colon = system: HCT-116 colon
# HCC-2998 colon = system: HCC-2998 colon
# KM12 colon = system: KM12 colon
Compound,growth (BT-549 breast),growth (MDA-MB-435 melanoma),growth (SW-620 colon),growth (MCF7 breast),growth (HCT-116 colon),growth (HCC-2998 colon) [%],growth (KM12 colon)
O=C(NN(C(=O)c1ccccc1)c1cccs1)c1ccccc1,98%,124%,104%,110%,93.7%,103,117%
COc1cc(/C=C2\COc3ccc(O)c(O)c3C2=O)cc(OC)c1,3.92% (active),0.577% (active),-19.3% (active),16.7%,-56% (active),25.1,-11.1% (active)
COc1ccc(C(=O)COc2cccc(/C=C3\Oc4ccc5ccccc5c4C3=O)c2)cc1,-96.9% (active),94.7%,19%,10.1%,29%,60,97.9%
N#Cc1c(N2CCOCC2)nc2sc3cc(Cl)ccc3n2c1=N,129%,114%,98.3%,74.7%,103%,122,82.3%
O=C(Nc1ccncc1)C(=O)c1cn(S(=O)(=O)c2cccc(F)c2)c2ccccc12,27.8%,-1.83% (active),21.7%,5.06% (active),19.5%,66.2,27.6%
O=Cc1c[nH]c2ccc(NC(=O)OCc3ccccc3)cc12,21.4%,115%,121%,100%,98.9%,96.2,123%
CC1CC(C)/C(=N/NC(N)=O)C(C(O)CC2CCC(=O)NC2=O)C1 (stereo not given),53.1%,34.3%,34.3%,36.7%,24%,58.8,32.3%
COc1ccc2nc3cc(Cl)ccc3c(Nc3cc(C(C)C)c(O)cc3C)c2c1,57%,30.8%,21.8%,15.5%,1.48% (active),37.5,8.35% (active)
COc1cc2c(cc1OC)C1CCN3C(=O)CCC3N1CC2 (stereo not given),107%,113%,106%,103%,109%,101,109%
OCCOc1c(Cl)cc(Cl)cc1Cl,109%,103%,98.7%,89%,109%,110,115%
O=C(C(=O)N1CCCCC1)c1ccc(OC2OC(CO)C(O)C(O)C2O)cc1 (stereo not given),116%,107%,109%,94.3%,109%,108,115%
COc1cc(/C=C2\CCC/C(=C\c3ccc(OCC4CO4)c(OC)c3)C2=O)ccc1OCC1CO1 (stereo not given),30.3%,-32.3% (active),-23% (active),-6.99% (active),-54.7% (active),,-0.568% (active)
Cn1c(=O)c2nc(SCc3ccccc3)n(C)c2n(C)c1=O,107%,113%,106%,106%,98.9%,,104%
Cc1c(C(N)=O)sc2ncn(Cc3ccccc3)c(=O)c12,62.6%,53.7%,103%,99.8%,94.7%,,110%
COc1ccc(OC)c(NC(=O)c2cc3oc4ccccc4c3cc2O)c1,89.1%,105%,104%,83.3%,106%,,99.5%
N#Cc1c2ccccc2c2n1-c1ccccc1OC(c1ccccc1)C2=O (stereo not given),9.32% (active),24.1%,56.9%,72.4%,11.3%,,16%
C/C(=N/N=C(N)N)c1ccc(N)cc1,70.1%,49%,97%,81.3%,103%,,96%
Cc1c(NCc2nnc3n(Cc4ccccc4)c(=O)c4c5c(sc4n23)CCCC5)c(=O)n(-c2ccccc2)n1C,91.7%,73.5%,103%,85.1%,88.1%,,98.8%
O=C(Nc1nc(-c2ccccc2)cs1)c1cc(O)c(O)c(O)c1,46%,61%,39.7%,58.4%,25.9%,,64.7%
